From PubChem BioAssay (NCI)
This is part of a sample that, as a whole, favours compounds with a hit. Of some 79,000 tested, about 15% had one in any assay. Activity calls are given as the source filed them. Rule as the data show it: active = growth inhibition above about 70%; inactive = the rest.

Experiments:
[1] = NCI Yeast Anticancer Drug Screen. Data for the rad50EPP+ strain (AID 151);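 also: 0% = growth of vehicle-treated control cultures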; conditions: S. cerevisiae rad50 mutant strain, active compounds read high
Outline: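 Read-out is yeast growth inhibition relative to vehicle; cells used were the rad50EPP+ strain.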

[2] = NCI Yeast Anticancer Drug Screen. Data for the mgt1 strain (AID 153); conditions: S. cerevisiae mgt1 mutant growth inhibition, active compounds read high
Outline: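 Measured: inhibition of mgt1 yeast growth by compound, normalized to vehicle-treated cultures.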

[3] = NCI Yeast Anticancer Drug Screen. Data for the rad50 strain (AID 155);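 also: 0% = growth of vehicle-only cultures of the same strain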; conditions: S. cerevisiae rad50 strain growth inhibition, active compounds read high
Outline: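 Cells are treated with compound, grown, and their growth is then scored against vehicle-only cultures of the same repair-deficient yeast strain.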

[4] = NCI Yeast Anticancer Drug Screen. Data for the mec2-1 strain (AID 157); conditions: S. cerevisiae mec2-1 strain, active compounds read high
Outline: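 Using mec2-1 yeast: add compound, measure growth, express inhibition versus vehicle-treated cultures.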

[5] = NCI Yeast Anticancer Drug Screen. Data for the rad14 strain (AID 159);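 also: 0% = growth of vehicle-treated control cultures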; conditions: S. cerevisiae rad14 strain growth inhibition, active compounds read high
Outline: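 Readout: yeast growth inhibition, referenced to vehicle-only cultures. Strain bears a defined alteration in DNA damage repair.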

[6] = NCI Yeast Anticancer Drug Screen. Data for the sgs1 mgt1 strain (AID 161);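 also: 0% = growth of cultures given vehicle only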; conditions: S. cerevisiae sgs1 mgt1 strain, active compounds read high
Outline: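 This yeast growth screen uses a strain with defined DNA-repair lesions; compound-treated growth is compared with vehicle-treated growth.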

[7] = NCI Yeast Anticancer Drug Screen. Data for the CLN2oe strain (AID 163);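 also: 0% = growth of vehicle-only control cultures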; conditions: S. cerevisiae CLN2oe strain, active compounds read high
Outline: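 Whole-cell yeast growth assay. A strain engineered for altered cell-cycle control received compound, and inhibition relative to vehicle-treated cultures was recorded.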

[8] = NCI Yeast Anticancer Drug Screen. Data for the cln2 rad14 strain (AID 165);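 also: 0% = growth equal to vehicle treated cultures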; conditions: S. cerevisiae cln2 rad14 strain, active compounds read high
Outline: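 Yeast strain cln2 rad14, bearing defects in cell cycle control and DNA repair, serves as the test system; values reflect growth inhibition compared with vehicle.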

[9] = NCI Yeast Anticancer Drug Screen. Data for the bub3 strain (AID 167); conditions: S. cerevisiae bub3 mutant strain, active compounds read high
Outline: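 Part of a panel of yeast mutants defective in DNA damage repair or cell cycle regulation. Each strain is grown with compound, and inhibition is calculated relative to solvent-treated cultures.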

[10] = NCI Yeast Anticancer Drug Screen. Data for the wt2 strain (AID 169);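 also: 0% = growth of vehicle-treated yeast cultures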; conditions: S. cerevisiae wt2 strain growth inhibition, active compounds read high
Outline: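 Treated yeast vs. vehicle-treated yeast: growth inhibition determined.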

[11] = NCI Yeast Anticancer Drug Screen. Data for the mlh1 strain (AID 171);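 also: 0% = growth of vehicle-treated control cultures of the same strain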; conditions: S. cerevisiae mlh1 strain growth inhibition, active compounds read high
Outline: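 A yeast strain with a defined genetic lesion serves as the test organism. Cultures receive compound or vehicle, and growth is measured.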

[12] = NCI Yeast Anticancer Drug Screen. Data for the sgs1 strain (AID 173);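 also: 0% = growth of vehicle-only control cultures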; conditions: S. cerevisiae sgs1 mutant, active compounds read high
Outline: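 A genetically defined yeast mutant is incubated with the test compound, and its growth is compared to that of the same strain given vehicle.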

[13] = NCI Yeast Anticancer Drug Screen. Data for the mlh1 rad18 strain (AID 175); conditions: S. cerevisiae mlh1 rad18 strain growth inhibition, active compounds read high
Outline: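 Steps: expose repair-defective yeast to compound; measure growth; express inhibition against vehicle-treated controls.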

[14] = NCI Yeast Anticancer Drug Screen. Data for the rad18 strain (AID 177); conditions: S. cerevisiae rad18 mutant growth inhibition, active compounds read high
Outline: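 Measured value is growth inhibition of a yeast strain bearing a DNA repair alteration, referenced to vehicle-treated cells.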

[15] = NCI Yeast Anticancer Drug Screen. Data for the rad52 strain (AID 147);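 also: 0% = growth of vehicle-treated control cultures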; conditions: S. cerevisiae rad52 mutant growth inhibition, active compounds read high
Outline: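 Here a repair-compromised yeast strain receives each compound; its growth is then quantified and normalised to vehicle-only controls.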

[16] = NCI Yeast Anticancer Drug Screen. Data for the wt1 strain (AID 149);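 also: 0% = growth of vehicle-treated wt1 cultures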; conditions: S. cerevisiae wt1 strain (SPY 50644) growth inhibition, active compounds read high
Outline: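 The wt1 strain was treated with compounds, and growth was compared with vehicle-treated cultures to give inhibition.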

[17] = at 5.0 µM (retest, dose inferred, filed as 0.5)
[18] = at 50.0 µM (retest, dose inferred, filed as 5.0)

Measured: growth inhibition

Clc1c(Cl)c(Cl)c2n[nH]nc2c1Cl
inactive: [1]; at 1.2 µM -62% | [1]; at 3.7 µM -51% | [1]; at 11.0 µM -28% | [1]; at 33.0 µM 18% | [1]; at 100.0 µM 20% | [2]; at 1.2 µM -23% | [2]; at 3.7 µM -12% | [2]; at 11.0 µM -5% | [2]; at 33.0 µM 6% | [3]; at 1.2 µM -13% | [3]; at 3.7 µM -21% | [3]; at 11.0 µM -9% | [3]; at 33.0 µM 14% | [3]; at 50.0 µM 60.1% | [4]; at 1.2 µM -6% | [4]; at 3.7 µM -20% | [4]; at 11.0 µM -21% | [4]; at 33.0 µM 9% | [4]; at 50.0 µM 54.8% | [5]; at 1.2 µM -9% | [5]; at 3.7 µM -19% | [5]; at 11.0 µM -9% | [5]; at 33.0 µM 11% | [6]; [17] -17% | [7]; at 1.2 µM -7% | [7]; at 3.7 µM -10% | [7]; at 11.0 µM 1% | [7]; at 33.0 µM 21% | [8]; [17] 57% | [8]; [18] 57% | [9]; at 1.2 µM -21% | [9]; at 3.7 µM -18% | [9]; [17] -11% | [9]; at 11.0 µM -10% | [9]; at 33.0 µM 15% | [10]; at 1.2 µM -24% | [10]; at 3.7 µM -18% | [10]; at 11.0 µM -7% | [10]; at 33.0 µM -3% | [11]; at 1.2 µM -59% | [11]; at 3.7 µM -52% | [11]; at 11.0 µM -33% | [11]; at 33.0 µM 14% | [12]; at 1.2 µM -40% | [12]; at 3.7 µM -26% | [12]; at 11.0 µM -12% | [12]; at 33.0 µM 30% | [13]; at 50.0 µM 37.5% | [14]; at 1.2 µM -29% | [14]; at 3.7 µM -38% | [14]; at 11.0 µM -25% | [14]; at 33.0 µM 4% | [14]; at 100.0 µM 57%
active: [2]; at 100.0 µM 86% | [3]; [17] 100% | [3]; [18] 100% | [3]; at 100.0 µM 75% | [4]; [17] 100% | [4]; [18] 100% | [4]; at 100.0 µM 82% | [5]; at 100.0 µM 94% | [6]; [18] 78% | [7]; at 100.0 µM 76% | [9]; [18] 73% | [9]; at 100.0 µM 87% | [10]; at 100.0 µM 94% | [11]; at 100.0 µM 75% | [12]; at 100.0 µM 91% | [13]; [17] 100% | [13]; [18] 100%

Oc1ccc(Br)cc1C=NC1CCCCC1
inactive: [15]; at 1.2 µM 0% | [15]; at 3.7 µM 15% | [15]; at 11.0 µM 35% | [1]; at 1.2 µM 3% | [1]; at 3.7 µM 12% | [1]; at 11.0 µM 35% | [3]; at 1.2 µM -14% | [3]; at 3.7 µM -18% | [3]; [17] 44% | [3]; at 11.0 µM 49% | [3]; [18] 45% | [4]; at 1.2 µM -24% | [4]; at 3.7 µM -21% | [4]; [17] 47% | [4]; at 11.0 µM 11% | [4]; [18] 60% | [5]; at 1.2 µM 15% | [5]; at 3.7 µM 24% | [6]; [17] -2% | [7]; at 1.2 µM -3% | [7]; at 3.7 µM 1% | [7]; at 11.0 µM 12% | [7]; at 33.0 µM 39% | [8]; [17] 53% | [8]; at 50.0 µM 57% | [9]; at 1.2 µM -4% | [9]; at 3.7 µM 2% | [9]; [17] 46% | [9]; at 11.0 µM 5% | [9]; at 33.0 µM 59% | [10]; at 1.2 µM -2% | [10]; at 3.7 µM 0% | [10]; at 11.0 µM 15% | [11]; at 1.2 µM -6% | [11]; at 3.7 µM 17% | [11]; at 11.0 µM 59% | [12]; at 1.2 µM 7% | [12]; at 3.7 µM 6% | [12]; at 11.0 µM 39% | [13]; [17] 32% | [13]; [18] 53% | [14]; at 1.2 µM 5% | [14]; at 3.7 µM 11% | [14]; at 11.0 µM 29%
active: [15]; at 33.0 µM 95% | [15]; at 100.0 µM 98% | [1]; at 33.0 µM 74% | [1]; at 100.0 µM 93% | [3]; at 33.0 µM 97% | [3]; at 50.0 µM 78.9% | [3]; at 100.0 µM 97% | [4]; at 33.0 µM 94% | [4]; at 50.0 µM 88.5% | [4]; at 100.0 µM 99% | [5]; at 11.0 µM 85% | [5]; at 33.0 µM 99% | [5]; at 100.0 µM 99% | [6]; [18] 99% | [6]; at 50.0 µM 85.3% | [7]; at 100.0 µM 98% | [8]; [18] 99% | [9]; [18] 99% | [9]; at 50.0 µM 87% | [9]; at 100.0 µM 97% | [10]; at 33.0 µM 74% | [10]; at 100.0 µM 99% | [11]; at 33.0 µM 96% | [11]; at 100.0 µM 99% | [12]; at 33.0 µM 92% | [12]; at 100.0 µM 98% | [13]; at 50.0 µM 77% | [14]; at 33.0 µM 92% | [14]; at 100.0 µM 97%

CCCCC1=NNC(=O)C1
active: [3]; [18] 78% | [6]; at 50.0 µM 90% | [9]; at 50.0 µM 81.7%
inactive: [15]; at 1.2 µM 2% | [15]; at 3.7 µM 4% | [15]; at 11.0 µM 0% | [15]; at 33.0 µM 7% | [15]; at 100.0 µM 15% | [16]; at 1.2 µM 1% | [16]; at 3.7 µM 2% | [16]; at 11.0 µM 8% | [16]; at 33.0 µM 7% | [16]; at 100.0 µM 5% | [3]; at 1.2 µM 3% | [3]; at 3.7 µM -11% | [3]; [17] 45% | [3]; at 11.0 µM -6% | [3]; at 33.0 µM -11% | [3]; at 50.0 µM 3% | [3]; at 100.0 µM 9% | [4]; at 1.2 µM -7% | [4]; at 3.7 µM -5% | [4]; [17] 32% | [4]; at 11.0 µM -8% | [4]; at 33.0 µM -9% | [4]; [18] 57% | [4]; at 50.0 µM -3.3% | [4]; at 100.0 µM 5% | [5]; at 1.2 µM 6% | [5]; at 3.7 µM 11% | [5]; at 11.0 µM 9% | [5]; at 33.0 µM 13% | [5]; at 100.0 µM 18% | [6]; [17] 17% | [6]; [18] -26% | [7]; at 1.2 µM -43% | [7]; at 3.7 µM -48% | [7]; at 11.0 µM -52% | [7]; at 33.0 µM -70% | [7]; at 100.0 µM -28% | [8]; [17] 28% | [8]; [18] -56% | [8]; at 50.0 µM 52% | [9]; at 1.2 µM -4% | [9]; at 3.7 µM 0% | [9]; [17] 22% | [9]; at 11.0 µM -11% | [9]; at 33.0 µM 0% | [9]; [18] -26% | [9]; at 100.0 µM 7% | [10]; at 1.2 µM -40% | [10]; at 3.7 µM -45% | [10]; at 11.0 µM -64% | [10]; at 33.0 µM -52% | [10]; at 100.0 µM -66% | [11]; at 1.2 µM -11% | [11]; at 3.7 µM 1% | [11]; at 11.0 µM -7% | [11]; at 33.0 µM -10% | [11]; at 100.0 µM -18% | [12]; at 1.2 µM 10% | [12]; at 3.7 µM 12% | [12]; at 11.0 µM 0% | [12]; at 33.0 µM -22% | [12]; at 100.0 µM 5% | [13]; [17] 53% | [13]; [18] 69% | [13]; at 50.0 µM -34.6% | [14]; at 1.2 µM -10% | [14]; at 3.7 µM 1% | [14]; at 11.0 µM 0% | [14]; at 33.0 µM 1% | [14]; at 100.0 µM 24%
